Source: the supplement of paper PMC11732987, “Enantioselective OTUD7B fragment discovery through chemoproteomics screening and high-throughput optimisation” (Communications Chemistry, 2025)

Assays:
Experiment in all cases: log2 ratio of Biotin-Ahx-Ub-VS probe labelling (compound/DMSO); higher = less target engagement, active = hit call of the paper (q ≤ 0.05, log2 ratio ≤ -1)
Settings in all cases: treatment time: 3 h
[1] = compound: CCC1N(CCc2sccc12)C(=O)CCl
Outline: (§1)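 For activity-based profiling, 495 µg portions of HEK293T lysate in Tris/CHAPS/IGEPAL buffer with protease inhibitors were treated in triplicate with compound at 50 or 200 µM or with DMSO for 3 h. A 1 h incubation with Biotin-Ahx-Ub-VS (0.5 µM final) followed, then NeutrAvidin enrichment, LysC and trypsin digestion and diaPASEF LC-MS/MS. The compound/DMSO base-two log ratios were averaged from median-normalised label-free quantities using an unpaired t-test. Proteins needed at least 2 unique peptides to be included.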

[2] = compound: CN1c2ccccc2C(CS1(=O)=O)NC(=O)CCl
Outline: as §1

[3] = compound: Cl.ClCC(=O)N1CCc2ncncc2C1
Outline: as §1

[4] = compound: Cl.Cn1ncc2C(CCCc12)NC(=O)CCl
Outline: as §1

[5] = compound: ClCC(=O)NC1CCOc2ccccc12
Outline: as §1

[6] = compound: ClCC(=O)NC1CCCc2ccccc12
Outline: (§2)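 Values are average ratios of compound to vehicle from an unpaired t-test, limited to proteins with at least two unique peptides. HEK293T lysate (495 µg per sample, in Tris/CHAPS/IGEPAL buffer with protease inhibitors) was exposed in triplicate to a concentration series of compound or to vehicle for 3 h, then to Biotin-Ahx-Ub-VS at 0.5 µM final for 1 h. Labelled deubiquitinases were enriched on NeutrAvidin, digested with LysC and trypsin, and analysed by diaPASEF LC-MS/MS. Ratios are given on a log2 scale from Spectronaut label-free protein quantities normalised to the global median.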

[7] = compound: ClCC(=O)N[C@@H]1CCCc2ccccc12
Outline: as §2

[8] = compound: ClCC(=O)N[C@H]1CCCc2ccccc12
Outline: as §2

[9] = compound: CCC1N(CCc2cc(OC)c(Cl)cc12)C(=O)CCl
Outline: as §1

[10] = compound: CCCC1N(CCc2cc(OC)c(OC)cc12)C(=O)CCl
Outline: as §1

[11] = compound: CN(Cc1cccc(Br)c1)C(=O)CCl
Outline: as §1

[12] = compound: CN(Cc1ccccc1)C(=O)CCl
Outline: as §1

[13] = compound: COc1ccc(CN(C)C(=O)CCl)cc1
Outline: as §1

[14] = compound: COc1cccc(CN(CCCc2ccccc2)C(=O)CCl)c1
Outline: as §1

[15] = compound: ClCC(=O)N1CCc2cc(Cl)c(Cl)cc2C1
Outline: as §1

[16] = compound: ClCC(=O)N1CCc2nc(ncc2C1)-c1ccccc1
Outline: as §1

[17] = compound: ClCC(=O)N1CCc2nocc2C1
Outline: as §1

[18] = compound: ClCC(=O)N1CCc2scc(Br)c2C1
Outline: as §1

[19] = compound: ClCC(=O)NC(C1CCCC1)c1cccs1
Outline: as §1

Measured: log2 ratio of Biotin-Ahx-Ub-VS probe labelling

USP14 (UniProt P54578)
Chain of UniProt P54578 (P54578 whole entry): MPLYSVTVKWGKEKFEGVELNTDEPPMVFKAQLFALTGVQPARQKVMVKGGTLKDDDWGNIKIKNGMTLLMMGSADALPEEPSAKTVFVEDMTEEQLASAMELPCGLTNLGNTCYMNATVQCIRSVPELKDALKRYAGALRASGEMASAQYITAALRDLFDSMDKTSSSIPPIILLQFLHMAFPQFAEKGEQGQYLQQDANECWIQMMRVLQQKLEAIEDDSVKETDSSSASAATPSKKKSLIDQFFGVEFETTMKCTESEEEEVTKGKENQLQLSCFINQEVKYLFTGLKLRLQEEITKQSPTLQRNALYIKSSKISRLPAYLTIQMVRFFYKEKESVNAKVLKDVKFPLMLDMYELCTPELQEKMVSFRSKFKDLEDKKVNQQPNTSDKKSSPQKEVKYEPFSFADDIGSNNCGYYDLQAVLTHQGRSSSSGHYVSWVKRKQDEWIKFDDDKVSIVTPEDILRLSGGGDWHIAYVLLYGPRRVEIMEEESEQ
inactive: [1]; compound concentration: 50uM -0.3 | [1]; compound concentration: 200uM -0.357 | [2]; compound concentration: 50uM -0.167 | [2]; compound concentration: 200uM -0.105 | [3]; compound concentration: 50uM 0.049 | [3]; compound concentration: 200uM -0.23 | [4]; compound concentration: 50uM 0.132 | [4]; compound concentration: 200uM 0.0271 | [5]; compound concentration: 50uM -0.194 | [5]; compound concentration: 200uM -0.0567 | [6]; compound concentration: 0.78uM -0.378 | [6]; compound concentration: 1.56uM -0.128 | [6]; compound concentration: 3.13uM -0.334 | [6]; compound concentration: 6.25uM -0.143 | [6]; compound concentration: 12.5uM -0.315 | [6]; compound concentration: 25uM -0.455 | [6]; compound concentration: 50uM -0.285 | [6]; compound concentration: 100uM -0.509 | [6]; compound concentration: 200uM -0.231 | [7]; compound concentration: 0.78uM -0.393 | [7]; compound concentration: 1.56uM -0.0826 | [7]; compound concentration: 3.13uM -0.368 | [7]; compound concentration: 6.25uM -0.447 | [7]; compound concentration: 12.5uM -0.296 | [7]; compound concentration: 25uM -0.25 | [7]; compound concentration: 50uM -0.116 | [7]; compound concentration: 100uM -0.289 | [7]; compound concentration: 200uM -0.289 | [8]; compound concentration: 0.78uM -0.158 | [8]; compound concentration: 1.56uM -0.187 | [8]; compound concentration: 3.13uM -0.308 | [8]; compound concentration: 6.25uM -0.249 | [8]; compound concentration: 12.5uM -0.442 | [8]; compound concentration: 25uM -0.253 | [8]; compound concentration: 50uM -0.322 | [8]; compound concentration: 100uM -0.332 | [8]; compound concentration: 200uM -0.157 | [9]; compound concentration: 50uM -0.071 | [9]; compound concentration: 200uM -0.127 | [10]; compound concentration: 50uM -0.132 | [10]; compound concentration: 200uM 0.0879 | [11]; compound concentration: 50uM -0.191 | [11]; compound concentration: 200uM -0.555 | [12]; compound concentration: 50uM -0.14 | [12]; compound concentration: 200uM 0.0709 | [13]; compound concentration: 50uM -0.127 | [13]; compound concentration: 200uM -0.0256 | [14]; compound concentration: 50uM -0.187 | [14]; compound concentration: 200uM -0.626 | [15]; compound concentration: 50uM -0.137 | [15]; compound concentration: 200uM -0.35 | [16]; compound concentration: 50uM 0.0498 | [16]; compound concentration: 200uM 0.0841 | [17]; compound concentration: 50uM -0.186 | [17]; compound concentration: 200uM -0.17 | [18]; compound concentration: 50uM -0.438 | [19]; compound concentration: 50uM -0.115 | [19]; compound concentration: 200uM -0.1
active: [18]; compound concentration: 200uM -1

UniProt O00487
Chain of UniProt O00487 (O00487 whole entry): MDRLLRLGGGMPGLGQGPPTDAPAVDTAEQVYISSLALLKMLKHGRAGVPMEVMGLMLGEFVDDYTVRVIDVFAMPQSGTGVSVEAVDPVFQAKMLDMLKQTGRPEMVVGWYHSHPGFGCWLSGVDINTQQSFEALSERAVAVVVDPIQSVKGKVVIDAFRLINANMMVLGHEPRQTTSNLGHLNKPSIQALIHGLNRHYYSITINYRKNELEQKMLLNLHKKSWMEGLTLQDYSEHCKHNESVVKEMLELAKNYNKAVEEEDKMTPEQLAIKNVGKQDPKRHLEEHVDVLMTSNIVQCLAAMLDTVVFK
inactive: [1]; compound concentration: 50uM -0.193 | [1]; compound concentration: 200uM -0.218 | [2]; compound concentration: 50uM -0.0425 | [2]; compound concentration: 200uM -0.0779 | [3]; compound concentration: 50uM 0.107 | [3]; compound concentration: 200uM -0.106 | [4]; compound concentration: 50uM -0.124 | [4]; compound concentration: 200uM -0.336 | [5]; compound concentration: 50uM 0.217 | [5]; compound concentration: 200uM -0.351 | [6]; compound concentration: 0.78uM -0.644 | [6]; compound concentration: 1.56uM -0.964 | [6]; compound concentration: 3.13uM -0.768 | [6]; compound concentration: 6.25uM -0.916 | [6]; compound concentration: 12.5uM -0.0532 | [6]; compound concentration: 25uM -1.08 | [6]; compound concentration: 50uM -1.09 | [6]; compound concentration: 100uM -0.828 | [6]; compound concentration: 200uM -0.122 | [7]; compound concentration: 0.78uM -0.274 | [7]; compound concentration: 1.56uM -0.457 | [7]; compound concentration: 3.13uM -0.399 | [7]; compound concentration: 6.25uM -0.508 | [7]; compound concentration: 12.5uM -0.515 | [7]; compound concentration: 25uM -0.563 | [7]; compound concentration: 50uM -0.92 | [7]; compound concentration: 100uM 0.108 | [7]; compound concentration: 200uM -0.319 | [8]; compound concentration: 0.78uM -0.768 | [8]; compound concentration: 1.56uM -0.631 | [8]; compound concentration: 3.13uM -0.859 | [8]; compound concentration: 6.25uM -0.646 | [8]; compound concentration: 12.5uM 0.00923 | [8]; compound concentration: 25uM -0.657 | [8]; compound concentration: 50uM -0.0791 | [8]; compound concentration: 100uM -0.905 | [8]; compound concentration: 200uM -0.369 | [9]; compound concentration: 50uM 0.0571 | [9]; compound concentration: 200uM 0.132 | [10]; compound concentration: 50uM 0.000271 | [10]; compound concentration: 200uM -0.108 | [11]; compound concentration: 50uM -0.27 | [11]; compound concentration: 200uM -0.709 | [12]; compound concentration: 50uM -0.0192 | [12]; compound concentration: 200uM 0.243 | [13]; compound concentration: 50uM -0.0826 | [13]; compound concentration: 200uM -0.0205 | [14]; compound concentration: 50uM 0.102 | [14]; compound concentration: 200uM 0.0842 | [15]; compound concentration: 50uM -0.325 | [15]; compound concentration: 200uM -0.335 | [16]; compound concentration: 50uM -0.128 | [16]; compound concentration: 200uM 0.13 | [17]; compound concentration: 50uM -0.239 | [17]; compound concentration: 200uM -0.187 | [18]; compound concentration: 50uM -0.175 | [18]; compound concentration: 200uM -0.724 | [19]; compound concentration: 50uM -0.101 | [19]; compound concentration: 200uM -0.0832

UCHL5 (UniProt Q9Y5K5)
Chain of UniProt Q9Y5K5 (Q9Y5K5 whole entry): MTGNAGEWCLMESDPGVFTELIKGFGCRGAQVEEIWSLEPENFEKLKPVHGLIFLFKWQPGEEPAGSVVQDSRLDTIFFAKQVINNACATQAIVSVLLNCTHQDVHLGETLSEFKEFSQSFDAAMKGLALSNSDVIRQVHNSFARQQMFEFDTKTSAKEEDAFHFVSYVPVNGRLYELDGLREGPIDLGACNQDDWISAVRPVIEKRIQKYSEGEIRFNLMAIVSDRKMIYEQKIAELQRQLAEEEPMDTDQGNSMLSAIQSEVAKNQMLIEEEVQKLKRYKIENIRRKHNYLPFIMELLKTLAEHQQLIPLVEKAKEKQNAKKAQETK
active: [14]; compound concentration: 200uM -1.17 | [15]; compound concentration: 200uM -1.36
inactive: [1]; compound concentration: 50uM -0.261 | [1]; compound concentration: 200uM -0.413 | [2]; compound concentration: 50uM -0.312 | [2]; compound concentration: 200uM -0.412 | [3]; compound concentration: 50uM -0.053 | [3]; compound concentration: 200uM -0.389 | [4]; compound concentration: 50uM 0.0591 | [4]; compound concentration: 200uM -0.0343 | [5]; compound concentration: 50uM -0.0586 | [5]; compound concentration: 200uM -0.0877 | [6]; compound concentration: 0.78uM -0.151 | [6]; compound concentration: 1.56uM -0.0693 | [6]; compound concentration: 3.13uM -0.187 | [6]; compound concentration: 6.25uM -0.075 | [6]; compound concentration: 12.5uM -0.156 | [6]; compound concentration: 25uM -0.346 | [6]; compound concentration: 50uM -0.111 | [6]; compound concentration: 100uM -0.166 | [6]; compound concentration: 200uM -0.211 | [7]; compound concentration: 0.78uM -0.425 | [7]; compound concentration: 1.56uM -0.183 | [7]; compound concentration: 3.13uM -0.22 | [7]; compound concentration: 6.25uM -0.255 | [7]; compound concentration: 12.5uM -0.281 | [7]; compound concentration: 25uM -0.176 | [7]; compound concentration: 50uM -0.209 | [7]; compound concentration: 100uM -0.17 | [7]; compound concentration: 200uM -0.35 | [8]; compound concentration: 0.78uM -0.162 | [8]; compound concentration: 1.56uM -0.217 | [8]; compound concentration: 3.13uM -0.188 | [8]; compound concentration: 6.25uM 0.0176 | [8]; compound concentration: 12.5uM -0.23 | [8]; compound concentration: 25uM -0.161 | [8]; compound concentration: 50uM -0.0913 | [8]; compound concentration: 100uM -0.178 | [8]; compound concentration: 200uM -0.266 | [9]; compound concentration: 50uM -0.0479 | [9]; compound concentration: 200uM -0.725 | [10]; compound concentration: 50uM -0.464 | [10]; compound concentration: 200uM -0.644 | [11]; compound concentration: 50uM -0.213 | [11]; compound concentration: 200uM -0.442 | [12]; compound concentration: 50uM -0.356 | [12]; compound concentration: 200uM -0.432 | [13]; compound concentration: 50uM -0.288 | [13]; compound concentration: 200uM -0.317 | [14]; compound concentration: 50uM -0.37 | [15]; compound concentration: 50uM -0.0548 | [16]; compound concentration: 50uM 0.0333 | [16]; compound concentration: 200uM -0.459 | [17]; compound concentration: 50uM -0.287 | [17]; compound concentration: 200uM -0.349 | [18]; compound concentration: 50uM -0.0669 | [18]; compound concentration: 200uM -0.74 | [19]; compound concentration: 50uM -0.0991 | [19]; compound concentration: 200uM -0.214
